Rows were chosen to be rich in hits. Some 3.1% of all compounds tested hit in one or more screens of this group.
EP2 mod: modulators of human EP2 prostaglandin E2 receptor; induction, % at 25 µM; EP2-expressing cells, cAMP HTRF FRET, PGE2 co-stimulation; AID 940; 260,000 tested, 0.83% active;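 active = compounds whose cAMP rise, as percent of the full-agonist control response, exceeds 60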;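 note: rat C6 glioma line stably carrying human EP2 under a CMV promoter; the protocol text gives 20 µM as final concentration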
Target sequence (P43116 whole entry, looked up): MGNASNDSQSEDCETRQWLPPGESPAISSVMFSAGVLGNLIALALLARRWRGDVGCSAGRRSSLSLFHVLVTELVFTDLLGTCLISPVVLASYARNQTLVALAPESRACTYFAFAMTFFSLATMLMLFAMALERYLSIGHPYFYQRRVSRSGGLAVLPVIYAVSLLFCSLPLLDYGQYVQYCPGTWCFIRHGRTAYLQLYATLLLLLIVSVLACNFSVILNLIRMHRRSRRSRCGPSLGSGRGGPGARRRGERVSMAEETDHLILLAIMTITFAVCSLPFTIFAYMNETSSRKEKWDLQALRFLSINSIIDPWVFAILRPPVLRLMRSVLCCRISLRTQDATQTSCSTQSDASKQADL
PGE2 EP2 inh: blocks the human prostaglandin E2 receptor EP2; inhibition, % at 25 µM; C6 glioma cells expressing human EP2, cAMP TR-FRET; cells stimulated with saturating PGE2; P43116; 260,000 tested, 0.52% active;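 active = percent inhibition above 40 after rounding to a whole number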;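 note: rat C6 glioma host cells with rolipram phosphodiesterase inhibitor present; the protocol text gives 20 µM as final concentration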
KCC2 mod: modulates chloride dependent transport by human KCC2; AID 1456; 190,000 tested, 2.2% active; KCC2 cells, thallium flux FluoZin-2 fluorescence; B-score of Tl+ flux slope (higher = more flux/activation; lower = inhibition) at 10 µM; Q9H2X9;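 active = thallium flux slope and its plate-corrected score both differing from the plate sample mean at a set confidence after two filtering rounds, in either direction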;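 note: slope of fluorescence scaled to starting intensity during 10 to 20 s after thallium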
S1P3 antag: S1P3 (human) receptor antagonism | CHO S1P3 NFAT-BLA reporter, FRET fluorescence, antagonist mode | inhibition, % at 4.98 µM | Q99500 | 170,000 tested, 0.27% active;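 active = inhibition above the plate cutoff, the mean inhibition of test wells on that plate plus 3 SD, cut at about 28% in these data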;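 note: cells challenged with S1P at its EC80 of 0.8 µM; blue over green emission ratio from cleaved BLA substrate after 4 h stimulation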
Target sequence (Q99500 whole entry, looked up): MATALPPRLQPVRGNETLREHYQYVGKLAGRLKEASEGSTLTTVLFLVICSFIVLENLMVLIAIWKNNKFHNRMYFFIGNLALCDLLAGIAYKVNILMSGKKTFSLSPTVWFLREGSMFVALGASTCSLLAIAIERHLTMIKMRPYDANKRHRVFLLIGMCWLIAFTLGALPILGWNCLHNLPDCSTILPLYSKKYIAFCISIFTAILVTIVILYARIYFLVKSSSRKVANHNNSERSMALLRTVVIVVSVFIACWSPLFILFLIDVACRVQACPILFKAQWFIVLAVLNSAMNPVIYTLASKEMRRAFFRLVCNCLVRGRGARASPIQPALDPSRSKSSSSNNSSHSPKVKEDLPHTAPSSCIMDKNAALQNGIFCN
KCC2 secondary: KCC2 (human) modulation, secondary assay; HEK293-KCC2, thallium flux, FluoZin2 fluorescence; active compounds read high; normalised thallium flux (F/F0 slope) at 10 µM; shares compounds with KCC2 mod; AID 1713; 3,700 tested, 15% active;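 active = thallium flux slope above the same plate's solvent-only control mean plus 3 SD; inconclusive = the two replicate wells disagree; inactive = no significant difference from solvent-only control wells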
KCC2 bumet counter: thallium flux despite bumetanide block in KCC2 cells, secondary assay 3; 3,700 tested, 49% active; normalized thallium flux at 10 µM; shares compounds with KCC2 mod; HEK293-KCC2 + bumetanide/ouabain, thallium flux FluoZin2; active compounds read high;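 active = thallium entry rate above the same plate's blocked-transporter control wells by more than 3 SD; inconclusive = the two repeat wells disagree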;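 note: raw slope of fluorescence over initial fluorescence between 10 and 20 s after thallium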
KCC2 secondary2: confirmation of human KCC2 transport modulators; shares compounds with KCC2 mod; HEK293-KCC2, thallium flux FluoZin2 fluorescence; actives lie on both sides; F/F0 rise rate, 10–20 s post-thallium; normalized thallium flux at 10 µM; 3,700 tested, 23% active;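 active = thallium flux slope more than 3 SD above or below the plate's solvent-only control mean, mostly below; inconclusive = the two repeat wells disagreed; inactive = no significant shift from solvent-only controls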
HEK counter1: parental HEK flux effect, counter-screen | shares compounds with KCC2 mod | HEK293 parental cells, thallium flux FluoZin2, ouabain; baseline-ratio fluorescence slope, 10–20 s after thallium | thallium flux rate (normalised fluorescence) at 10 µM | 3,700 tested, 46% active;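 active = thallium flux rate significantly above the same plate's solvent-only control wells, beyond their mean plus 3 SD; inconclusive = the two replicate wells gave conflicting results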
KCC2 retest ouab: modulates human KCC2 on retest with ouabain; 3,700 tested, 48% active; raw Tl+ flux slope (below DMSO = inhibition, above = activation) at 10 µM; shares compounds with KCC2 mod; HEK293-KCC2, thallium flux FluoZin2 fluorescence; bidirectional: low = inhibitor, high = activator; AID 1717;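 active = thallium flux slope beyond 3 SD from same-plate DMSO control mean in most replicates, usually higher, sometimes lower; inconclusive = repeat tests gave conflicting results; inactive = no significant difference from controls in most replicates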;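 note: slope of initial-normalized fluorescence between seconds 10 and 20 after thallium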
HEK counter2: counter-screen for KCC2 modulators: effect in parental HEK293 cells | shares compounds with KCC2 mod | thallium flux FluoZin-2 fluorescence slope | thallium flux slope at 10 µM | 3,700 tested, 33% active | AID 1718;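 active = thallium flux slope above the same plate's solvent-control mean plus 3 SD in both duplicate wells; inconclusive = duplicate wells that disagreed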;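 note: run without ouabain in cells lacking the KCC2 cotransporter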
Each line names hits and unclear results; the compound was inactive in the other large screens (follow-up assays come after a bar, where shown).

CCOc1cc(/C=C2\N=C(SC)SC2=O)cc([N+](=O)[O-])c1OC(C)=O	none (no result: PGE2 EP2 inh, KCC2 mod, S1P3 antag) | KCC2 secondary inconclusive | KCC2 bumet counter 0.0056 | KCC2 secondary2 inconclusive | HEK counter1 inactive | KCC2 retest ouab inactive | HEK counter2 inactive
COc1ccc(C(=O)N2CCC(n3nnc4ccccc4c3=O)CC2)cc1OC	none (no result: KCC2 mod, S1P3 antag)
COc1ccccc1N1C(=S)N=C(Nc2c(C)cccc2C)C12CCCC2	KCC2 mod 6.18 | KCC2 secondary inactive | KCC2 bumet counter 0.0485 | KCC2 secondary2 inactive | HEK counter1 0.0152 | KCC2 retest ouab inactive | HEK counter2 0.0123
CC(C)N1C(=O)C2C(C(=O)NCc3ccccc3)C3C=CC2(O3)C1C(=O)NC(C)(C)C (configuration not stated)	KCC2 mod 2.8 | KCC2 secondary inactive | KCC2 bumet counter inactive | KCC2 secondary2 inactive | HEK counter1 inactive | KCC2 retest ouab inactive | HEK counter2 inactive
CC1OC(OC2C(OC3C(O[C@H]4CC[C@]5(C)C6C=C[C@]78OC[C@@]9(CC[C@@H](C)[C@H](C)C97)[C@H](O)C[C@@]8(C)[C@]6(C)CC[C@H]5C4(C)C)OC(C)C(O)C3O)OC(CO)C(O)C2O)C(O)C(O)C1O (some centres not stated)	KCC2 mod 28 (no result: PGE2 EP2 inh, S1P3 antag) | KCC2 secondary inconclusive | KCC2 bumet counter 0.025 | KCC2 secondary2 inactive | HEK counter1 0.043 | KCC2 retest ouab inconclusive | HEK counter2 inactive
COc1ccccc1C(=O)NCc1ccccc1	none (no result: S1P3 antag)
Cc1ccc(OCC(=O)NCC(=O)n2nc(C)cc2C)cc1	none (no result: PGE2 EP2 inh, S1P3 antag) | KCC2 secondary inactive | KCC2 bumet counter inactive | KCC2 secondary2 0.028 | HEK counter1 inactive | KCC2 retest ouab inactive | HEK counter2 inactive
Cc1ccc(C2CC2c2n[nH]c(=S)n2-c2cccc(Cl)c2)cc1 (configuration not stated)	KCC2 mod 5.64 | KCC2 secondary inactive | KCC2 bumet counter 0.0272 | KCC2 secondary2 inactive | HEK counter1 0.011 | KCC2 retest ouab inconclusive | HEK counter2 inactive
CC1Cc2nc(SCC(=O)N3CCN(c4ccccc4)CC3)n(CCc3ccccc3)c(=O)c2S1 (configuration not stated)	none (no result: S1P3 antag)
CCC(C)(C)C1CCC(=NNC(=S)Nc2cccnc2)CC1 (configuration not stated)	KCC2 mod 24.1 | KCC2 secondary inactive | KCC2 bumet counter 0.0389 | KCC2 secondary2 inactive | HEK counter1 0.0219 | KCC2 retest ouab 0.0423 | HEK counter2 0.0126
COc1ccc(S(=O)(=O)N(C)CC(=O)N2CCN(Cc3ccccc3)CC2)cc1C	KCC2 mod -4.13 (no result: S1P3 antag) | KCC2 secondary inactive | KCC2 bumet counter inactive | KCC2 secondary2 0.0261 | HEK counter1 inactive | KCC2 retest ouab 0.0152 | HEK counter2 inactive
Cc1occc1-c1nnc(SCC(N)=O)n1Cc1ccco1	none (no result: KCC2 mod, S1P3 antag)
Cc1ccc(/C=N/n2c(-c3cccc(Cl)c3)n[nH]c2=S)o1	KCC2 mod 45.1 | KCC2 secondary inactive | KCC2 bumet counter 0.046 | KCC2 secondary2 inactive | HEK counter1 0.0294 | KCC2 retest ouab 0.0401 | HEK counter2 0.0205
COc1ccccc1NC(=O)CSc1nnc2c3c4c(sc3nc(C3CC3)n12)CCCC4	none (no result: KCC2 mod, S1P3 antag)
CC1(C)CC[C@]2(C)CC[C@]3(C)C(=CCC4[C@@]5(C)CC[C@H](O)C(C)(C)C5CC[C@]43C)C2C1 (some centres not stated)	none (no result: KCC2 mod, S1P3 antag)
CC(C)(C)NC(=O)C1CCN(S(=O)(=O)c2cc(Cl)ccc2Cl)CC1	none (no result: KCC2 mod, S1P3 antag)
COc1ccc(-c2nc3n(n2)C(c2ccncc2)C(C(N)=O)=C(C)N3)cc1 (configuration not stated)	KCC2 mod 11 (no result: PGE2 EP2 inh) | KCC2 secondary inactive | KCC2 bumet counter inactive | KCC2 secondary2 inactive | HEK counter1 inactive | KCC2 retest ouab inactive | HEK counter2 inactive
O=C(NC(=S)Nc1ccccc1N1CCOCC1)c1ccc(-c2ccccc2F)o1	KCC2 mod 15.1 | KCC2 secondary inactive | KCC2 bumet counter 0.0283 | KCC2 secondary2 inactive | HEK counter1 0.0336 | KCC2 retest ouab 0.0307 | HEK counter2 inactive
CCOC(=O)C1CCN(C(=O)CN(c2cccc(Cl)c2)S(C)(=O)=O)CC1	none (no result: KCC2 mod, S1P3 antag)
CCC1=NN2C(=N)/C(=C\c3cccn3-c3cccc(Cl)c3)C(=O)N=C2S1	KCC2 mod 8.8 | KCC2 secondary inactive | KCC2 bumet counter 0.0503 | KCC2 secondary2 inconclusive | HEK counter1 0.0209 | KCC2 retest ouab 0.0263 | HEK counter2 0.0212
Cc1nn(CC(=O)NC2CCCCC2C)c(=O)c2cc3sccc3n12 (configuration not stated)	none (no result: PGE2 EP2 inh, KCC2 mod, S1P3 antag)
CN(C)c1ccc(NC(=O)c2ccc([N+](=O)[O-])o2)cc1	none (no result: KCC2 mod, S1P3 antag)
Cc1nc(N2CCN(C(=O)c3ccc(F)cc3)CC2)c2c(C)c(C)sc2n1	none (no result: KCC2 mod, S1P3 antag)
CCN(CCCNC(=O)CN(C)S(=O)(=O)c1cccc2nsnc12)c1ccccc1	none (no result: PGE2 EP2 inh, KCC2 mod) | KCC2 secondary inactive | KCC2 bumet counter inactive | KCC2 secondary2 inconclusive | HEK counter1 inactive | KCC2 retest ouab inactive | HEK counter2 inactive
COc1ccccc1Oc1nc2c(c(=O)n(Cc3ccccc3F)c(=O)n2C)n1C	none
COCCN1C(=O)/C(=C/c2cc3c(cc2Br)OCO3)NC1=S	KCC2 mod 20.9 | KCC2 secondary inactive | KCC2 bumet counter 0.0471 | KCC2 secondary2 0.0414 | HEK counter1 0.0348 | KCC2 retest ouab 0.0411 | HEK counter2 0.0333
CCn1c(N2CCC(C(=O)NCCOC)CC2)nc2ccccc21	none (no result: PGE2 EP2 inh, KCC2 mod, S1P3 antag)
Cn1c(-c2ccccc2)c(C(=O)CCl)c2ccccc21	KCC2 mod -3.94 | KCC2 secondary inactive | KCC2 bumet counter inactive | KCC2 secondary2 inactive | HEK counter1 0.00507 | KCC2 retest ouab 0.0158 | HEK counter2 0.00911
COc1cccc(-c2nnc(NC(=O)c3ccc4ncsc4c3)o2)c1	KCC2 mod 8.84 | KCC2 secondary 0.0131 | KCC2 bumet counter 0.0383 | KCC2 secondary2 inactive | HEK counter1 0.0166 | KCC2 retest ouab 0.0332 | HEK counter2 inconclusive
COc1cccc(N2C(=O)/C(=C\c3cccs3)NC2=S)c1	none
COc1ccc(NC(=S)N/C(=N/S(=O)(=O)c2ccc(C)cc2)c2ccccc2)cc1	KCC2 mod 4.18 | KCC2 secondary inconclusive | KCC2 bumet counter 0.02 | KCC2 secondary2 inactive | HEK counter1 0.0129 | KCC2 retest ouab 0.0262 | HEK counter2 inactive
O=C(/C=C/c1ccco1)NC(=S)NNC(=O)c1ccccc1O	none (no result: KCC2 mod, S1P3 antag)
CCC(=O)N1CCc2cc(C(O)CN3CCN(c4ccccn4)CC3)ccc21 (configuration not stated)	none (no result: KCC2 mod, S1P3 antag)
